These results are taken from ChEMBL document CHEMBL3988442, “University of Dundee, Small-Polar-MMV Screening Library” (2021).

About 420 (0.61%) of roughly 69,000 compounds showed an effect of 50% or more. What follows is part of a selection rich in strong results, with near analogues and random picks from the rest.

The target in the experiment is T1, Histidine--tRNA ligase (Leishmania infantum) (UniProt A4I591).
T1 sequence (whole entry): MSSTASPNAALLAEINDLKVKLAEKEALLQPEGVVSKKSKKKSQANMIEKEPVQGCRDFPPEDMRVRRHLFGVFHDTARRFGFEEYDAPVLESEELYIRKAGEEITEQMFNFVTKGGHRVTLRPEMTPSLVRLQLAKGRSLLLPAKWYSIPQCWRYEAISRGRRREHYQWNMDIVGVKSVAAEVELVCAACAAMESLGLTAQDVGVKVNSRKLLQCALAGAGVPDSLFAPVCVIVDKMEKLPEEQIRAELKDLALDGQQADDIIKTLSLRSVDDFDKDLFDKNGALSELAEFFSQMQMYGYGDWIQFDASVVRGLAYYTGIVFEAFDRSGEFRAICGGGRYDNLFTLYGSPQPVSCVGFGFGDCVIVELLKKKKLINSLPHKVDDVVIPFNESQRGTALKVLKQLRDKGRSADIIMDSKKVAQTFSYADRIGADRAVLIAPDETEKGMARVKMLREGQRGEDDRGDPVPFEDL
Briefly: Leishmania infantum Histidine tRNA synthetase (LdHisRS). The format is functional. The arrangement: scale not given: in the data most compounds retested in dose-response had high values. Conditions: 30 µM.
Take `Cc1ncsc1CN1C[C@@H]2CCCO[C@@H]2[C@H](N(C)C(C)C)C1`: the Percent Effect is 14%.

Consider `CS(=O)(=O)NC1CCN(C(=O)c2ccc(F)cc2)CC1`, for which the Percent Effect turned out to be 28.1%. As for `Cn1cccc(NC(=O)N2CCC(COCc3ccccc3)C2)c1=O` (centres undefined), the Percent Effect is 108%. Regarding `COCCN1C[C@@H]2CN(c3cnccn3)C[C@@H]2C1=O`, the Percent Effect amounted to 16%. As for `O=C(c1ncccn1)N1C[C@@H]2COC[C@]2(c2nnc(C3CC3)o2)C1`, the Percent Effect was found to be 20.6%. Under `Cc1ccc(-c2nc(CN3CCc4nn(C)c(=O)cc4C3)co2)cc1` stands 107%; under `O=C(c1ccco1)N1CC[C@H]2[C@H]1CCN2S(=O)(=O)C1CC1`, 5.26%. Under `C[C@H](NC(=O)N1CCC(Cc2ccccc2)CC1)C(=O)O` stands -5%; under `O=C(NC1CC1)[C@H]1COC[C@H]2CN(c3ncc(F)cn3)C[C@H]21`, 12%. Under `Cn1ccnc1CN1CCN(Cc2ccccc2)[C@@H]2CS(=O)(=O)C[C@@H]21` stands 5.59%; under `CC(=O)N1CC[C@H]2OCC[C@@]2(C(=O)NCc2ccco2)C1`, 13.2%; under `O=C1NCCN1C1CCCN(Cc2coc(-c3ccc(F)cc3)n2)C1` (centres undefined), 24.6%.

Turning to `Cn1cc(C(=O)N2CCCC2c2ccc3c(c2)OCCO3)ccc1=O` (centres undefined), the Percent Effect was 27.3%. Turning to `COc1ccccc1OCCNC(=O)CN1CCc2cncnc2C1`, the Percent Effect was found to be 20.2%. Take `COc1ccc(CNCCC(=O)N2CCc3sccc3C2)cc1O`: the Percent Effect is 26.9%. For the compound `O=c1c2cnc(N3CCCC3)nc2ccn1-c1cccc(F)c1`, the Percent Effect came to 13.3%.

For the compound `CN1CCN(C[C@@H]2OC[C@H]3CN(CCc4ccccc4)CC[C@H]32)CC1`, the Percent Effect was found to be 22.6%.

Turning to `Cc1ccc(N2CCc3sc(C(=O)N4CCOCC4)cc32)nn1`, the Percent Effect is 50%. Turning to `COCCOCCNc1cncc(Br)c1`, the Percent Effect came out at 45.5%.

With `Cc1ccc(-n2cc(S(=O)(=O)Nc3cccc(C(=O)O)c3C)cn2)cc1`, the Percent Effect was found to be 13%. Under `COc1ccnc(N2C[C@@H]3CC[C@H](C2)N(CC2CCC2)C3=O)n1` stands 19.4%; under `Cn1nc2c(cc1=O)CN(Cc1nc(C(C)(C)C)no1)CC2`, 82.4%; under `OC1CCCN(Cc2c(-c3ccco3)[nH]c3ncccc23)C1` (centres undefined), 66.7%. Turning to `O=C(NC1CC(F)(F)C1)[C@]12COC[C@H]1CN(Cc1ccccc1)C2`, the Percent Effect is 24%. The same measure for `CN(C)CC1CN(Cc2coc(-c3cccs3)n2)CCO1` (centres undefined): 14.9%; for `Cc1nnc(NCCC(=O)NCc2ccccc2)c(C#N)c1C`: 31.5%; for `Cn1cc(NC(=O)c2ccccn2)cc(Br)c1=O`: 15.4%.

Turning to `Cc1nnc(NCCc2coc(-c3ccc(F)cc3)n2)c(C#N)c1C`, the Percent Effect came out at 48.6%. As to `Cc1nc(CN2CCCC2c2ccsc2)nc2ccccc12` (centres undefined), the Percent Effect came to 54%.

For `Cc1cccc(OCCNC(=O)CN2CCc3cncnc3C2)c1`, the Percent Effect worked out at 20.2%. The same measure for `Cn1cc(N2C(=O)C[C@@H]3[C@@H]2CCN3C(=O)c2ccco2)cn1`: 16%; for `Cn1ncc(-c2cc(-c3cccc(O)c3)nc(N)c2C#N)c1C1CC1`: 64.6%. As for `CC(C)CN1C[C@@H]2OCC(=O)N(Cc3nccn3C)[C@@H]2C1`, the Percent Effect was 23%. The same measure for `CCN1C(=O)C(C#N)=C(C)/C(=C/C2=Cc3ccccc3OC2)C1=O`: 86.8%; for `CC(C)N1c2sc(-c3ccsc3)nc2CC1C(=O)NC1CC1` (centres undefined): 30%. The same measure for `Cc1ccccc1CCC1CCCN(C(=O)Cc2cc(=O)[nH]c(N)n2)C1` (centres undefined): 18.3%; for `N#Cc1cccc(CN2C[C@@H](NC(=O)C3CC3)[C@H]3OCCC[C@H]32)c1`: -2.75%.

For `CN1CCCCC12CCN(c1nncs1)CC2`, the Percent Effect is 6.2%.

Regarding `Cn1nc2c(cc1=O)CN(CC1CCCCO1)CC2` (centres undefined), the Percent Effect worked out at 104%. Under `COc1ccc(NC(=O)N2CCCC2c2ccncc2)cn1` (centres undefined) stands 13.2%.

Turning to `CC(C)CN1C[C@H]2CCN(C(=O)C3CCCO3)CC[C@H]2S1(=O)=O` (some centres undefined), the Percent Effect was found to be 13.8%. The same measure for `Cc1cnccc1-c1cnn(CCNC(=O)c2ccccn2)c1C1CC1`: 4.25%; for `COCCCN(C)C(=O)Cn1cccc(OC)c1=O`: 107%; for `COc1cnc(N2CC(N3CCOCC3)C2)nc1-c1ccnn1C`: 92.2%. Under `COc1ccc(CC(=O)N2C[C@@H]3COC[C@]3(CN(C)C)C2)cc1` stands -47.1%; under `COCc1cccc(NCc2cccnc2)c1`, 6.67%; under `Cc1nnc([C@@H]2CC[C@@H]3[C@@H](CCN3C3CCOCC3)O2)o1`, 2.63%.

With `CC(C)c1ncc2c(n1)CN(Cc1nnc(Cc3ccccc3)o1)CC2`, the Percent Effect came out at 33%. The same measure for `Cn1cc(NC(=O)N2CCC(OCc3ccccc3)CC2)ccc1=O`: 103%.

With `N#Cc1ccsc1N1CCC(Sc2ncc[nH]2)C1=O` (centres undefined), the Percent Effect was 20.4%.

Take `COc1ccc(-n2cc(CCO)cn2)cc1C`: the Percent Effect is 69.6%. Under `CCc1ncc2c(n1)CN(c1nnc(C)c(C)c1C#N)CC2` stands 12%. As to `Cc1ncc2c(n1)CN(Cc1nnc(Cc3ccccc3)o1)CC2`, the Percent Effect is 55.4%. In the case of `FC1(F)CCN(c2ccccc2)CC12CCN(c1ncccn1)C2` (centres undefined), the Percent Effect was 21.4%.

On to `Cc1ncc(CN2Cc3ccccc3O[C@]3(CC[C@H](CO)CC3)C2)cn1`, for which the Percent Effect was found to be 11.1%. Under `Cn1nc2c(cc1=O)CN(c1nc3ccccc3s1)CC2` stands 90.9%; under `Cc1cc(=O)n(C)cc1NC(=O)Cc1cccc(F)c1`, 68.5%. Under `Clc1ccc(C2(CNC3=NCCN3)CCCC2)cc1` stands 35.7%; under `Cc1ccc(S(=O)(=O)Nc2ccc(=O)n(C)c2)c(Br)c1`, 32.7%. Under `Cc1nc(-c2ccc(CC(=O)N3CCNC(=O)C3)cc2)cs1` stands -9.09%; under `CS(=O)(=O)N1C[C@@H]2COC[C@@H](CC(=O)N3CCCO3)[C@@H]2C1`, 7.89%. Regarding `O=C(Nc1ccccn1)c1csc(NC2CCCC2)n1`, the Percent Effect is 28.1%. Under `Cc1noc([C@]23COC[C@H]2CN(C(=O)Cc2ccsc2)C3)n1` stands 9.91%.

With `CN(C)CC(=O)N1CCC2(CCc3ccc(-c4ccncc4)cc32)CC1`, the Percent Effect came to 22.4%. Under `Cn1cccc(NC(=O)NCCc2cccc(O)c2)c1=O` stands 55%; under `O=C(c1cncc(N2CCCC3(CCNCC3)CC2)n1)N1CCCCC1`, 31.7%. The same measure for `Cc1nc[nH]c1CN1C[C@@H]2CC[C@H](C1)N(C(=O)CCc1cnn(C)c1)C2`: 16.4%; for `Cc1ccc(-c2nnc(CN3CCc4cnc(C)nc4C3)o2)cc1`: 40%; for `O=C([C@H]1C[C@H]2OCC[C@H]2N(CCc2ccccc2)C1)N1CCCCO1`: 9.02%. For `O=C(N[C@@H]1CN(c2ncccn2)C[C@@H]2CCCO[C@@H]21)c1cccnc1`, the Percent Effect amounted to 2.86%.

Consider `Cc1ccc(N2CC[C@@H]3O[C@@H](COCc4cccnc4)CC[C@@H]32)nn1`, for which the Percent Effect amounted to 13.2%.

For the compound `Cc1nc(CCN)cc(N2CCC(O)(c3ccc(Cl)cc3)CC2)n1`, the Percent Effect came to 52.1%. The same measure for `COc1ccc(NC(C)=O)c(N2CCN(C(C)=O)CC2)n1`: 17.3%; for `Cc1nnsc1CN1C[C@@H]2CC[C@H](C1)N(Cc1ccccc1)C2`: 8.33%; for `Cc1nc(-c2cc(Cl)c3c(c2)CC(CN)O3)c[nH]1` (centres undefined): 40.5%.

As to `Cc1ccccc1CC(C)(C)NC(=O)c1cccc(OCC(N)=O)c1`, the Percent Effect stood at 50.6%. Under `Cc1cc(C)c(CNC(=O)N2CCCC2c2ccccn2)c(=O)[nH]1` (centres undefined) stands 12.3%. The same measure for `O=c1c(C(F)(F)F)cccn1Cc1nnc(-c2cccnc2)o1`: 11.5%; for `CCN1C(=O)CO[C@@H]2CN(C(=O)C3CCOCC3)C[C@H]21`: 20.6%; for `O=C(NCc1ccco1)[C@H]1C[C@@H]2CCN(c3cccc(F)c3)C[C@H]2O1`: 25%. In the case of `COc1ccc(C(NCc2cccc(O)c2)C2CC2)cc1` (centres undefined), the Percent Effect amounted to 69.6%. The same measure for `c1coc(CN2C[C@H](OCC3CCOCC3)[C@H]3COC[C@H]32)c1`: 9.02%; for `COc1ccc(CN2C[C@@H]3COC[C@H](N4CCN(C)CC4)[C@@H]3C2)cc1`: 1%; for `CC(C)(C)c1ccc(OCC(=O)O)c(CN2C[C@H]3C[C@H](O)C[C@H]3C2)c1`: 14.5%.

`CCn1nc2c(cc1=O)CN(CC1CCCCO1)CC2` (centres undefined): the Percent Effect was 0%. Under `CCN1CCc2cc(-c3cncn3CCNC3CCS(=O)(=O)C3)ccc21` (centres undefined) stands 29.6%; under `CCC[C@@H]1CN(C(=O)c2cc3ccccc3cc2O)C[C@H]1N(C)C`, 77.1%; under `O=C(c1cscn1)N1C[C@H](OCc2cccnc2)[C@H]2COC[C@H]21`, 9.72%. In the case of `CCC(CC)C(=O)Nc1ccc2oc(=O)n(CCN(C)C)c2c1`, the Percent Effect amounted to 15.2%. Regarding `CNC(=O)[C@@H]1[C@@H](c2ccccc2)CN2CCN(Cc3ccccn3)C[C@H]12`, the Percent Effect was found to be 8.16%. Turning to `CC(C)OCCCNC(=O)[C@@]12CNC[C@@H]1CN(S(C)(=O)=O)C2`, the Percent Effect was -3.23%.

For `O=C1NCCN1C1CCN(Cc2coc(-c3ccc(F)cc3)n2)CC1`, the Percent Effect is 9.82%. Under `CN1CC[C@@H]2[C@@H](CO[C@H]2CNC(=O)c2nccn2C)C1` stands 16%; under `Cc1nn(C)c(C)c1S(=O)(=O)N1CC[C@@H]2O[C@@H](C)C[C@H]2C1`, 7.69%; under `Cc1ccc(CN2Cc3ccccc3O[C@]3(CC[C@H](CO)CC3)C2)s1`, 16.5%. Under `O=C([C@@H]1CC[C@@H]2[C@@H](CCN2Cc2cccs2)O1)N1CCCCO1` stands 17.1%; under `Cn1c(=O)c2c(n3ncnc13)NC(=O)CC2c1ccc(F)cc1` (centres undefined), 6.9%; under `Cc1nc(CN2C[C@@H]3CN(C(=O)NC(C)C)C[C@@H]3C2=O)cs1`, 2.94%. Turning to `Cn1cc(NC(=O)c2cccc(C(F)(F)F)c2)c(=O)n(C)c1=O`, the Percent Effect was found to be 22.9%. Under `Cc1ccc2c(c1)C1(CC2)CCN(c2nncs2)CC1` stands 24.8%; under `COCCN1CCC2(CC1)CN(CCn1cccn1)C(=O)CO2`, 16.2%; under `COC(=O)c1ccc(OC)c(Cn2cc(N)cn2)c1`, 50.6%. The same measure for `COc1ccccc1C(=O)N1CCOC2(CCCN(C(C)=O)C2)C1` (centres undefined): 8%; for `COCCn1cc(NC(=O)NC(C)CCc2ccccc2)ccc1=O` (centres undefined): 98.3%.

With `COc1cc(N2C[C@H](C(=O)NC3CC3)[C@@H]3CCO[C@@H]3C2)ncn1`, the Percent Effect turned out to be 3.23%. As to `CCN1C(=O)CC[C@@H]2[C@H]1CCN2S(=O)(=O)Cc1ccc(C)cc1`, the Percent Effect was 8.06%. For the compound `CN(C)c1nccc(NCc2cc(-c3ccco3)n[nH]2)n1`, the Percent Effect turned out to be 34.3%. On to `N#Cc1cccc(CN2CC[C@@H]3CN(c4ncccn4)CCO[C@@H]3C2)c1`, for which the Percent Effect turned out to be -0.901%. As to `O=C(CC1CC1)N[C@@H]1CN(Cc2ccco2)C[C@@H]2CCCO[C@@H]21`, the Percent Effect was 17.1%. Under `Cc1nccn1-c1ccc(NS(=O)(=O)c2cccnc2)cn1` stands 33.7%. The same measure for `CC(=O)N1CCO[C@@H]2CN(S(=O)(=O)c3cccs3)CC[C@@H]2C1`: 5.66%; for `CCCn1cc(NC(=O)c2cccc3cccnc23)ccc1=O`: 75.9%. Under `CC1=C(C#N)C(=O)N(C)C(=O)/C1=C\C1=Cc2ccccc2OC1` stands 92.1%. For the compound `Cc1oncc1C(=O)N[C@@H]1CN(Cc2ccco2)C[C@@H]2CCCO[C@@H]21`, the Percent Effect is 4.54%.
